According to PubChem BioAssay AID1159580 (chemical genetic matrix, 2015):
Among all 5,500 compounds or so, about 2,000 (36%) were called active. Roughly 18% stayed inconclusive and do not appear here. Cut-off read from the data, not from the text of the source: active = normalized growth mostly below about 0.91 (no sharp cut-off); inconclusive = no clear call, values can overlap the other calls; inactive = mostly above about 0.92. The list shows a part of the results.

Test: chemical genetic growth profiling, strain panel (AID 1159580);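 note: tested at 20 µM; growth read once vehicle control cultures reached saturation at 30 °C; 1 = growth at the plate median or of vehicle wells; lower values mean less growth of the strain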
Conditions: S. cerevisiae deletion strains, growth OD

Measured: normalized growth

CC1(C)CCCC2(C)C3C1[C@@H](O)C2(C)C[C@H]3O (stereo not given in full)
inactive: locus YAL021C, strain ccr4, hits give low values 1.01 | locus YAL026C, strain drs2, hits give low values 1.04 | locus YAL030W, strain snc1, hits give low values 0.993 | locus YBL061C, strain skt5, hits give low values 1.01 | locus YBR009C, strain hhf1, hits give low values 1.03 | locus YBR023C, strain chs3, hits give low values 1.01 | locus YBR171W, strain sec66, hits give low values 1.04 | locus YBR231C, strain swc5, hits give low values 1.03 | locus YBR279W, strain paf1, hits give low values 1.03 | locus YCL011C, strain gbp2, hits give low values 1.03 | locus YCL016C, strain dcc1, hits give low values 1 | locus YCL061C, strain MRC1, hits give low values 1.02 | locus YCL069W, strain vba3, hits give low values 1.02 | locus YCR088W, strain abp1, hits give low values 1.03 | locus YDL005C, strain med2, hits give low values 1.03 | locus YDL040C, strain nat1, hits give low values 1.01 | locus YDR001C, strain nth1, hits give low values 1.03 | locus YDR069C, strain doa4, hits give low values 0.992 | locus YDR137W, strain rgp1, hits give low values 0.973 | locus YDR159W, strain sac3, hits give low values 0.991 | locus YDR195W, strain ref2 1.02 | locus YDR297W, strain sur2, hits give low values 0.985 | locus YDR334W, strain swr1, hits give low values 1.03 | locus YDR335W, strain msn5, hits give low values 0.995 | locus YDR392W, strain spt3, hits give low values 0.941 | locus YEL003W, strain gim4, hits give low values 1.03 | locus YEL037C, strain rad23, hits give low values 1.03 | locus YEL061C, strain CIN8 (second series), hits give low values 1.03 | locus YER015W, strain faa2, hits give low values 1.03 | locus YER016W, strain bim1, hits give low values 1.01 | locus YER111C, strain swi4, hits give low values 1.03 | locus YER155C, strain BEM2 (second series), hits give low values 1.02 | locus YFR010W, strain ubp6, hits give low values 1.04 | locus YGL167C, strain pmr1, hits give low values 1.01 | locus YGL173C, strain kem1, hits give low values 1.03 | locus YGL227W, strain vid30, hits give low values 1.03 | locus YGL240W, strain doc1, hits give low values 1 | locus YGL253W, strain hxk2, hits give low values 1.03 | locus YHR013C, strain ard1, hits give low values 1.04 | locus YHR027C, strain rpn1, hits give low values 0.998 | locus YHR030C, strain SLT2, hits give low values 0.976 | locus YHR079C, strain IRE1, hits give low values 0.983 | locus YHR142W, strain chs7, hits give low values 1.01 | locus YJL092W, strain hpr5, hits give low values 1.03 | locus YJL095W, strain BCK1 (second series), hits give low values 0.988 | locus YJL095W, strain BCK1, hits give low values 1 | locus YJL115W, strain asf1, hits give low values 1.03 | locus YJL129C, strain trk1, hits give low values 1.05 | locus YJL154C, strain vps35, hits give low values 1.02 | locus YJL164C, strain tpk1, hits give low values 1.01 | locus YJL166W, strain qcr8, hits give low values 1.04 | locus YJL187C, strain SWE1, hits give low values 0.985 | locus YJR066W, strain TOR1, hits give low values 0.923 | locus YKL160W, strain elf1, hits give low values 0.986 | locus YKR026C, strain gcn3, hits give low values 1.02 | locus YKR091W, strain srl3, hits give low values 1.02 | locus YLL001W, strain dnm1, hits give low values 0.994 | locus YLL026W, hits give low values 1.01 | locus YLL041C, strain sdh2, hits give low values 0.995 | locus YLR027C, strain aat2, hits give low values 1 | locus YLR113W, strain HOG1, hits give low values 1.05 | locus YLR221C, strain rsa3, hits give low values 1.02 | locus YLR258W, strain gsy2, hits give low values 1.01 | locus YLR262C, strain YPT6 (second series), hits give low values 1.04 | locus YLR320W, strain mms22, hits give low values 1.07 | locus YLR342W, strain FKS1, hits give low values 1.02 | locus YLR357W, strain rsc2, hits give low values 1.04 | locus YLR370C, strain arc18, hits give low values 1.01 | locus YLR384C, strain iki3, hits give low values 1.02 | locus YML120C, strain ndi1, hits give low values 1.01 | locus YMR058W, strain fet3, hits give low values 1.03 | locus YMR125W, strain sto1, hits give low values 1.04 | locus YMR129W, hits give low values 1.03 | locus YMR205C, strain PFK2, hits give low values 1.01 | locus YMR231W, strain pep5, hits give low values 1.03 | locus YNL071W, strain lat1, hits give low values 1.02 | locus YNL183C, strain NPR1, hits give low values 0.963 | locus YNL209W, strain ssb2, hits give low values 0.997 | locus YNL248C, strain rpa49, hits give low values 0.996 | locus YNL322C, strain KRE1 (second series), hits give low values 1.01 | locus YNR049C, strain mso1, hits give low values 0.993 | locus YOR001W, strain rrp6, hits give low values 1 | locus YOR070C, strain gyp1, hits give low values 1 | locus YOR080W, strain dia2, hits give low values 1.01 | locus YOR083W, strain WHI5, hits give low values 0.999 | locus YOR106W, strain vam3, hits give low values 0.985 | locus YOR231W, strain MKK1, hits give low values 0.977 | locus YOR265W, strain rbl2, hits give low values 1 | locus YOR270C, strain vph1, hits give low values 1.08 | locus YOR290C, strain snf2, hits give low values 0.985 | locus YPL051W, strain arl3, hits give low values 1 | locus YPL078C, strain atp4, hits give low values 1.01 | locus YPL106C, strain sse1, hits give low values 1.06 | locus YPL240C, strain hsp82, hits give low values 0.987 | locus YPL256C, strain CLN2, hits give low values 1
